Assay outcomes from PubChem.
Sampled rows, rich in hits. Any-hit rate of the full collection: about 3.1%.
INS-1E GSIS act – primary screen for activators of insulin secretion dependent on glucose, INS-1E cells, GLuc reporter luminescence; actives 0.61% (n = 370,000); AID 743287; INS-1E GLuc reporter insulin secretion, 2-3 h; activation, % at 16.6 µM;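 active = lowest replicate activation of at least 40%, so every replicate reaches that level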;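 also: 0% = median of neutral control wells and 100% = median of IBMX positive control wells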
Env fusion inh – blocks HIV Env-driven cell-cell fusion; actives 1.1% (n = 360,000); HeLa-JRFL Env/CEM21 cell fusion, luciferase; inhibition, % at 12.3 µM; AID 651610;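 active = mean replicate inhibition score of at least 50 and every replicate individually at or above 50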;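 also: 0% = plate neutral controls and 100% = maraviroc near 300 nM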
EWS-Fli block – EWS/Fli transcriptional activity inhibition | AID 651661 | actives 0.67% (n = 350,000) | inhibition, % at 12.6 µM | A673 NR0B1-luciferase reporter, viability-normalised;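 active = mean inhibition of at least 50% after viability correction, with every replicate also passing that limit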;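 also: firefly luciferase signal divided by Alamar Blue viability fluorescence both relative to DMSO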
C2C12 statin – suppression of simvastatin myotoxicity. C2C12 myotubes + simvastatin, ATP luminescence, 48 h; scaled: DMSO 0, geranylgeraniol control 100. rescue of ATP level, % at 7.49 µM. actives 0.78% (n = 330,000). AID 602340;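 active = mean ATP rescue above about 67%, or every replicate alone reaching that limit, limit read from the data, passing the limit was not always enough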;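 also: myotubes were challenged with 10 µM simvastatin during compound exposure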
miR122 inh – inhibitors of miR-122 in Huh7 cells; Huh7 miR-122 Renilla luciferase sensor, 48 h; neutral wells = 0, positive control = 100; activation (reporter increase), % at 12.5 µM; actives 0.3% (n = 340,000);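 active = mean replicate activation score at least 90 and every replicate individually at or above 90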;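 also: higher luciferase means less miR-122 activity so hits act as miR-122 inhibitors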
PAX8 reporter – lowers PAX8-driven luciferase in RMG-I cells; RMG-I TPO-luciferase reporter, SteadyGlo, 24 h; AID 652154; inhibition, % at 12.6 µM; actives 1.2% (n = 360,000);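 active = mean replicate inhibition at least 60% with every replicate also reaching 60%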;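 also: luciferase light reporting Pax8 driven TPO promoter activity; plate controls were median of neutral control wells for no effect and mitoxantrone controls for full effect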
Active calls of the source: *; ? = inconclusive; . = not tested or not shown; ! = not confirmed by another sample; [ ] = dose if it differs, or a comment.

SMILES	INS-1E GSIS act	Env fusion inh	EWS-Fli block	C2C12 statin	miR122 inh	PAX8 reporter
COC(=O)c1[nH]c2ccc(C)cc2c1NC(=O)CN1CCN(c2ccccc2)CC1	.	?	.	.	.	33
Cc1ccc(S(=O)(=O)N(C)C[C@H]2OCCCC[C@H](C)Oc3ccc(NS(=O)(=O)c4ccccc4)cc3C(=O)N([C@H](C)CO)C[C@@H]2C)cc1	-9	-86[16.7 µM]	20	10	-1[16.7 µM]	62*
Cc1ccccc1Cn1ccc(NC(=O)c2nn(C)cc2[N+](=O)[O-])n1	-4	11	.	.	.	72*
COc1ccc(S(=O)(=O)N(C)C[C@@H]2Oc3ncc(/C=C/c4ccccc4)cc3C(=O)N([C@H](C)CO)C[C@@H]2C)cc1	-48	55*![16.7 µM]	14	25	-22[16.7 µM]	11
C=C(C)CN(CC)c1nc(N)c2c(N)nc3c(c2c1C#N)CC(=O)N3C12CC3CC(CC(C3)C1)C2	-26	80*	.	.	4	32
CCNc1ccc(C(=O)OCC(=O)NC(=O)NCC(C)C)cc1[N+](=O)[O-]	-1	11	-3	.	.	-6
COc1ccc2c(c1OC)C(=O)N(c1ccccn1)C2	.	.	.	101*	7	.
C[C@@H]1CN([C@H](C)CO)C(=O)c2cc(Br)cnc2O[C@@H]1CN(C)CC1CCOCC1	.	20[16.7 µM]	9	17	1[16.7 µM]	-5
CCC(=O)N1[C@H](CO)[C@H]2c3ccccc3N(C(=O)c3ccc4c(c3)OCO4)C[C@H]21	2	.	-10	-13	0[16.7 µM]	7
C[C@@H]1CCCCO[C@H](CN(C)Cc2ccc3c(c2)OCO3)[C@H](C)CN([C@@H](C)CO)C(=O)c2cc(NS(C)(=O)=O)ccc2O1	-9	-4[16.7 µM]	-8	-10	1[16.7 µM]	-6
c1cnc2ccc(C(c3nnnn3C3CCCC3)N3CCN(c4nc5ccccc5s4)CC3)cc2c1 (configuration not stated)	.	.	.	122*	11	.
C[C@@H]1CN([C@H](C)CO)C(=O)Cc2cc(NC(=O)Cc3cn(C)c4ccccc34)ccc2O[C@H]1CN(C)Cc1ccc2c(c1)OCO2	-9	-8[16.7 µM]	-4	79*	-10[16.7 µM]	-23
C[C@@H]1CN([C@H](C)CO)C(=O)Cc2cc(NC(=O)CCCCCC(=O)Nc3ccccc3N)ccc2O[C@@H]1CN(C)Cc1ccc(C(F)(F)F)cc1	-1	44[16.7 µM]	30	-16	-9[16.7 µM]	69*
CCOc1ccc(CC(=N)C2=C(O)CC(C)(C)CC2=O)cc1OCC	-5	-17	.	.	133*	1
CCN1CCN(C(=O)c2ccc(CS(=O)(=O)Cc3ccccc3F)o2)CC1	1	.	-3	95*	-5	.
COc1ccc(NC(=O)Nc2ccc3c(c2)C(=O)N([C@H](C)CO)C[C@H](C)[C@H](CN(C)CC2CC2)OCCCC[C@@H](C)O3)cc1	2	1[16.7 µM]	.	.	2[16.7 µM]	-2
CC(C)(C)C1C/C(=C/c2ccccn2)C(=O)/C(=C/c2ccccn2)C1 (configuration not stated)	.	.	.	116*	52	.
CCN(CC)c1ccc(/C=C/c2cccc[n+]2C)c(OC)c1	-49	53	11	-88	.	95*
CCOCc1cc(C)[nH]c(=O)c1C#N	.	.	.	99*	0	.
CNC[C@@H]1Oc2ccc(NS(=O)(=O)c3ccccc3)cc2C(=O)N([C@@H](C)CO)C[C@H]1C	3	.	-2	5	1[16.7 µM]	-3
CC1CN/C(=C\C(=O)c2ccccc2)C(=O)N1 (configuration not stated)	.	.	.	117*	-3	.
COc1cc2c(c(OC)c1OC)-c1ccc(NC(=O)c3ccccc3)c(=O)cc1[C@@H](NC(C)=O)CC2	-12	-36	54*	17	.	60
